Binding signal data for one sequence are collected here from PMC7862700, “An all-to-all approach to the identification of sequence-specific readers for epigenetic DNA modifications on cytosine”.

Common to all, as to test: DAPPL (digital affinity profiling via proximity ligation, sequencing); 10 mM Tris-HCl pH 7.5, 50 mM NaCl, 1 mM DTT, 4% glycerol, room temperature, 30 min; GST-TFs on glutathione beads, 16-mer random dsDNA library, 0.1% formaldehyde crosslink after washing; high values mean tight binding
One experiment has as its target T1, FLI1 (Homo sapiens, UniProt Q01543 1-452).
T1 sequence: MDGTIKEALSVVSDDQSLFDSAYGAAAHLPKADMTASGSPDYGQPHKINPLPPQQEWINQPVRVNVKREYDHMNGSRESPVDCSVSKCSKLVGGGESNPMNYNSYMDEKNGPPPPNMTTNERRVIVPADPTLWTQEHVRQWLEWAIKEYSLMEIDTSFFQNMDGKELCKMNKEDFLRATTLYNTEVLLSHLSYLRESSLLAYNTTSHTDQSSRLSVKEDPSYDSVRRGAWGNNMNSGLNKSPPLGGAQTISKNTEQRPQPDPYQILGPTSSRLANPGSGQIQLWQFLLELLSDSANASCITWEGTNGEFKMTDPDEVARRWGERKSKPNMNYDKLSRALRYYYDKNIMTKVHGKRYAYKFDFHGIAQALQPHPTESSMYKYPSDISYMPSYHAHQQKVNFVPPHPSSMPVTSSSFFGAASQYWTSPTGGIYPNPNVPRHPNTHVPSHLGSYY
The conditions noted are these: protein: recombinant; tags: N-terminal GST; dsDNA, one strand shown. An outline of the steps:
(§1)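 Human transcription factors fused to GST were expressed in yeast, captured on glutathione beads, given DNA barcodes and pooled with a GST-only negative control. Pools were incubated with 200 nmole of a 16-mer random double-stranded DNA library in Tris/NaCl/DTT/glycerol buffer at room temperature for 30 min. They were then washed, crosslinked with 0.1% formaldehyde, proximity-ligated (BsaI/T4 ligase, 1 h, 37 °C), PCR-amplified and sequenced on an Illumina NextSeq500. Binding signal is each 6-mer's read frequency for a factor divided by its frequency for the GST control.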

The target of a further experiment is T2, ERG (Homo sapiens, UniProt P11308 1-479).
T2 sequence: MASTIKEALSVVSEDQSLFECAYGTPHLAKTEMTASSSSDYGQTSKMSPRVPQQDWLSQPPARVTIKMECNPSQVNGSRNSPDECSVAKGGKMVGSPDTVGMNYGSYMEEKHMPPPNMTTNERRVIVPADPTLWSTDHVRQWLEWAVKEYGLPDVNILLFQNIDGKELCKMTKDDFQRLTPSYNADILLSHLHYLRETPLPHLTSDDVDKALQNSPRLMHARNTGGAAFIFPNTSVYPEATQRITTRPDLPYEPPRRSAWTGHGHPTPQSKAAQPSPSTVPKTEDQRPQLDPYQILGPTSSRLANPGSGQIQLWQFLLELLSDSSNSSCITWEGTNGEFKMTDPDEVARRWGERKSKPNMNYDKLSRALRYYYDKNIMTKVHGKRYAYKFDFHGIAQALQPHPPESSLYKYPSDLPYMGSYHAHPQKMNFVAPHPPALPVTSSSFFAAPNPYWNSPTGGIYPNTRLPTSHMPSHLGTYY
The conditions noted are these: protein: recombinant; tags: N-terminal GST; dsDNA, one strand shown. An outline of the steps:
as §1

The target in a further experiment is ELF1 (Homo sapiens, UniProt P32519 1-619). The settings on record: protein: recombinant; tags: N-terminal GST; dsDNA, one strand shown. An outline of the steps: as §1
ELF1, sequence (P32519 whole entry): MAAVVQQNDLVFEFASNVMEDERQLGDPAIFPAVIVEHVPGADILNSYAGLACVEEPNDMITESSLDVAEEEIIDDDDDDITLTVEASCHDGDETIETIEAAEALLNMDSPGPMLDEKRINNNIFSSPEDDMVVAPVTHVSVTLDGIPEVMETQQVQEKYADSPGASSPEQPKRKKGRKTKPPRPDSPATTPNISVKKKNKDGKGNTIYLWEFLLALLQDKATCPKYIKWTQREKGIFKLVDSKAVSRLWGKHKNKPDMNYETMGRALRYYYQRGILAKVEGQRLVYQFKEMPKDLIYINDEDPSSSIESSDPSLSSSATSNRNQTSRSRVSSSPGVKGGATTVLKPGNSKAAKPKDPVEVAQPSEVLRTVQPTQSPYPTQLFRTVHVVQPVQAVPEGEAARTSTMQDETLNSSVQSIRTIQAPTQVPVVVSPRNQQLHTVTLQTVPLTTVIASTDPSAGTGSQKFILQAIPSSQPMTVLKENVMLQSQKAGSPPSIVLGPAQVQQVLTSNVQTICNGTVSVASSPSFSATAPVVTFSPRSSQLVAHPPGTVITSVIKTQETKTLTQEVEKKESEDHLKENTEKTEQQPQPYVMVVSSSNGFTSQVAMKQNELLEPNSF
The next experiment addresses SPIB (Homo sapiens, UniProt Q01892 1-262). The settings on record: protein: recombinant; tags: N-terminal GST; dsDNA, one strand shown. The method in brief: as §1
The target of another experiment is T3, ELK3 (Homo sapiens, UniProt P41970 1-407).
T3 sequence: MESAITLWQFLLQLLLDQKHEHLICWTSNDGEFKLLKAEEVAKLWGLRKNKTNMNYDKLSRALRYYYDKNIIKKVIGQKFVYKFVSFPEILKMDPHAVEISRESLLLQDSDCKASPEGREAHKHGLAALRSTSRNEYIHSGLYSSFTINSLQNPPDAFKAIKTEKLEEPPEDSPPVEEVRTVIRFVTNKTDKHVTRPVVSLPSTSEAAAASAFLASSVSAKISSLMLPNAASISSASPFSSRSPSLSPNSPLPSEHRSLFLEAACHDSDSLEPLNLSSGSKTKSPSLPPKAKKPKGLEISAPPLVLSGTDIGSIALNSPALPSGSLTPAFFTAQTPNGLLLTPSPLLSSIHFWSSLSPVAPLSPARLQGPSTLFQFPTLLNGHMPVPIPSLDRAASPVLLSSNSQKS
The conditions noted are these: protein: recombinant; tags: N-terminal GST; dsDNA, one strand shown. An outline of the steps:
as §1

For the next experiment, the target named is HSF1 (Homo sapiens, UniProt Q00613 1-529). The conditions noted are these: protein: recombinant; tags: N-terminal GST; chain copies: 3; dsDNA, one strand shown. The method in brief: as §1
HSF1, sequence (Q00613 whole entry): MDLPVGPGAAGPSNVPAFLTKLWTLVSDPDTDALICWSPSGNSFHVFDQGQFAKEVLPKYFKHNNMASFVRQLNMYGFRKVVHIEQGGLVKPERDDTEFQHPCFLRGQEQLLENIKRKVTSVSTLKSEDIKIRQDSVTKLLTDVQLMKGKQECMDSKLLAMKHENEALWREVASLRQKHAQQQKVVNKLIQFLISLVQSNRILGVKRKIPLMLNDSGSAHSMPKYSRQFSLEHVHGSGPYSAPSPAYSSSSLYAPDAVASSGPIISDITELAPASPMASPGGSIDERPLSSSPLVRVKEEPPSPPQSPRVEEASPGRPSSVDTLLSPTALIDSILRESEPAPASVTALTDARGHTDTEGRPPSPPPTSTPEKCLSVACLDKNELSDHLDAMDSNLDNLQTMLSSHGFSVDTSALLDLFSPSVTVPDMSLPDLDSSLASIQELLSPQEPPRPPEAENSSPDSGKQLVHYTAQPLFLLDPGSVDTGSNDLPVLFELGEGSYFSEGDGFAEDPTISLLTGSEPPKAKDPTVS
In another experiment the target is ETV1 (Homo sapiens, UniProt P50549 1-477). The conditions noted are these: protein: recombinant; tags: N-terminal GST; dsDNA, one strand shown. The method in brief: as §1
ETV1, sequence (P50549 whole entry): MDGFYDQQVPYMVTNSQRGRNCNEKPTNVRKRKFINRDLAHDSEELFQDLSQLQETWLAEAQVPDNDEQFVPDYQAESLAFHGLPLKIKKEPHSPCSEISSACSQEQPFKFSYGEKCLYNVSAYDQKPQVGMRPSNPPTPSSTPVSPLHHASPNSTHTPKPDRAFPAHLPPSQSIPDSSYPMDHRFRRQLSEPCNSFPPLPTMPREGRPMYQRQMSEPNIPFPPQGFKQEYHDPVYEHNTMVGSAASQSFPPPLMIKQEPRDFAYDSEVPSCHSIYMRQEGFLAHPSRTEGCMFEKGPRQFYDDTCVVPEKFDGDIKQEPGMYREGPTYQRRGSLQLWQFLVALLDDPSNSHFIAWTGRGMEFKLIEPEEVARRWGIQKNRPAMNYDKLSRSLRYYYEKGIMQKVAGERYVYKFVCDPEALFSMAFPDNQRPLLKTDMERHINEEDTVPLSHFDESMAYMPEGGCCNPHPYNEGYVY
For the next experiment, the target named is T4, ERF (Homo sapiens, UniProt P50548 1-548).
T4 sequence: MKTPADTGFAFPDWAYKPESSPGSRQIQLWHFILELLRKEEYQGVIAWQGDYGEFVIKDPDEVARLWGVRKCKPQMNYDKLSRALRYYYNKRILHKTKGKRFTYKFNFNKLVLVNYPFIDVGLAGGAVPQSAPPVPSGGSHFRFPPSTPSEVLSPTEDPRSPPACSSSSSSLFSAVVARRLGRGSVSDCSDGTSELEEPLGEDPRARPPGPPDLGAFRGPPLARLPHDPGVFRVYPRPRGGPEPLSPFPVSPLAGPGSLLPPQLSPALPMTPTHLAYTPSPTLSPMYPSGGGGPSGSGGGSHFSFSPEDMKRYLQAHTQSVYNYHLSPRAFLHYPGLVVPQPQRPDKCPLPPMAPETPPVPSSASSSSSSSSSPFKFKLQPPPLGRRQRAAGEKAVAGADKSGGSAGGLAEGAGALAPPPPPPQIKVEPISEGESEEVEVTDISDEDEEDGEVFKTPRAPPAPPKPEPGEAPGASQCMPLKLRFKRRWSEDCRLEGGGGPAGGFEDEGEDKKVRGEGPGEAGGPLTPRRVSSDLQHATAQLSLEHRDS
The settings on record: protein: recombinant; tags: N-terminal GST; dsDNA, one strand shown. An outline of the steps: as §1

The target of another experiment is T5, ETV3L (Homo sapiens, UniProt Q6ZN32 1-361).
T5 sequence: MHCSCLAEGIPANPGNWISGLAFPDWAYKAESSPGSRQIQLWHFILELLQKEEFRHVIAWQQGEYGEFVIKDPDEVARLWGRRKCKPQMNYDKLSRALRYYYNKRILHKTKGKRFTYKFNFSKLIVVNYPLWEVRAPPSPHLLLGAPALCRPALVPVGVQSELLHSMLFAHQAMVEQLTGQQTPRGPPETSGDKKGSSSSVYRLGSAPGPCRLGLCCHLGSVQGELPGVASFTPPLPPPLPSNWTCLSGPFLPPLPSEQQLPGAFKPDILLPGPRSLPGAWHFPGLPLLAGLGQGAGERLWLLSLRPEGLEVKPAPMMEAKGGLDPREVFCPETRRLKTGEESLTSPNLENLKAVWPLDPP
The conditions noted are these: protein: recombinant; tags: N-terminal GST; dsDNA, one strand shown. An outline of the steps: as §1

A further experiment concerns the target T6, ETV3 (Homo sapiens, UniProt P41162-2 1-143).
T6 sequence: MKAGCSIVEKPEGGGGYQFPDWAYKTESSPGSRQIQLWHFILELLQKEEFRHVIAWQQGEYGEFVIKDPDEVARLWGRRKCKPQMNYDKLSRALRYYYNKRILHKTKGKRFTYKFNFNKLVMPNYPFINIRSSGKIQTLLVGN
The settings on record: protein: recombinant; tags: N-terminal GST; dsDNA, one strand shown. The method in brief: as §1

SPIB, sequence (Q01892 whole entry): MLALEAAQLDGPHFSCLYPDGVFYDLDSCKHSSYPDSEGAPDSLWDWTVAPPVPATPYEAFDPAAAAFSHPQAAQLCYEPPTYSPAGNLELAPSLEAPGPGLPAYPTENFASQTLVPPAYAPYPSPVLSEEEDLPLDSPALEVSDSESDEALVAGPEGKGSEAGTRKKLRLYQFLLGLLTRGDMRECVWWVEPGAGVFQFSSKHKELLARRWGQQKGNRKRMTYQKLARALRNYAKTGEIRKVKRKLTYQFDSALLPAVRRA

CTCGGG: the binding signal is 1.06 fold enrichment (6-mer frequency, TF over GST control) with FLI1; 1.03 fold enrichment (6-mer frequency, TF over GST control) with ERG; 1.09 fold enrichment (6-mer frequency, TF over GST control) in the experiment with ELF1; 1.03 fold enrichment (6-mer frequency, TF over GST control) in the experiment with SPIB; 1.05 fold enrichment (6-mer frequency, TF over GST control) in the experiment with ELK3; 1.04 fold enrichment (6-mer frequency, TF over GST control) in the experiment with HSF1. For the same sequence, the binding signal in the experiment with ETV1 was 1.03 fold enrichment (6-mer frequency, TF over GST control); with ERF, 1.02 fold enrichment (6-mer frequency, TF over GST control); with ETV3L, 1.09 fold enrichment (6-mer frequency, TF over GST control); with ETV3, 1 fold enrichment (6-mer frequency, TF over GST control).
